# Results from ChEMBL document CHEMBL4513146, “CO-ADD screening of Karazin Kharkiv National University (Ukraine) compounds”.
# Potency and affinity values are given separately.
# Legend:
# Staphylococcus aureus = settings: Concentration 32 ug.mL-1;; ASSAY_TEST Inhibition of Bacterial Growth; detection method Absorption (OD600); MEDIA CAMHB; plate type 384well; NBS; CORNING #3640; time 18 hr
# Escherichia coli = settings: Concentration 32 ug.mL-1;; ASSAY_TEST Inhibition of Bacterial Growth; detection method Absorption (OD600); MEDIA CAMHB; plate type 384well; NBS; CORNING #3640; time 18 hr
Compound,Inhibition (Staphylococcus aureus) [%],Inhibition (Escherichia coli) [%]
COC(=O)c1ccccc1NC(=O)CSc1nc2ccccc2n2c(C(C)C)nnc12,10.06,-3.26
COc1ccc(C)cc1NC(=O)Cn1nc2c3cc(-c4ccc(C)c(C)c4)nn3ccn2c1=O,0.65,-4.8
COc1ccc(OC)c(NC(=O)Cn2nc3c4cc(-c5ccc(F)cc5)nn4ccn3c2=O)c1,7.29,-2.37
CCc1nnc2ccc(S(=O)(=O)N(Cc3cccc(OC)c3)c3ccc(F)cc3)cn12,-0.44,-12.34
COc1ccc(NC(=O)Cn2nc3c4cc(-c5ccc(C)cc5)nn4ccn3c2=O)cc1,-5.75,-1.43
Cc1nnc2ccc(S(=O)(=O)N(Cc3ccc(F)cc3)c3ccc4c(c3)OCO4)cn12,6.11,-4.59
CCC(Sc1nnc2c(=O)n(-c3ccc(C)c(C)c3)ccn12)C(=O)Nc1cc(OC)ccc1OC (configuration not stated),-17.77,-11.35
Cc1ccc(F)cc1NC(=O)CSc1nc2ccccc2n2c(C)nnc12,2.37,1.62
CCc1ccc(N(Cc2ccc(Cl)cc2)S(=O)(=O)c2cccn3c(C)nnc23)cc1,0.63,-8.46
Cc1ccccc1CN(c1ccc(C(C)C)cc1)S(=O)(=O)c1cccn2cnnc12,17.72,2.74
CCOc1ccc(-n2ccn3c(SCC(=O)c4cccc(Cl)c4)nnc3c2=O)cc1,18.89,0.66
Cc1ccccc1Cn1nc2ccc(-c3ccccc3)nn2c1=O,10.41,1.97
Cc1ccc(C)c(NC(=O)Cn2nc3cc(C)nc(Nc4ccc(F)cc4)n3c2=O)c1,-0.57,-5.84
C=Cc1ccc(Cn2nc3c(=O)n(-c4ccc(C)c(C)c4)ccn3c2=O)cc1,0.4,3.59
O=S(=O)(c1ccc2nncn2c1)N(Cc1cc(F)cc(F)c1)c1ccc(F)c(F)c1,8.61,-4.86
CCc1ccc(NC(=O)Cn2nc3c4cc(-c5ccc(C)c(C)c5)nn4ccn3c2=O)cc1,1.77,-6.18
COc1ccccc1NC(=O)Cn1nc2c(Oc3ccc(Cl)cc3)nccn2c1=O,6.15,-7.74
O=C(Cn1nc2c3c4c(sc3ncn2c1=O)CCCC4)NCc1ccc(F)cc1,8.69,-4.83
Cc1oc(-c2ccc(OC(C)C)cc2)nc1CSc1nc2ccccc2n2c(C(C)C)nnc12,-4.43,-16.17
COc1cccc(-n2ccn3c(=O)n(Cc4ccc([N+](=O)[O-])cc4)nc3c2=O)c1,7.57,-2.91
Cc1nnc2ccc(S(=O)(=O)N(Cc3cccc(F)c3)c3ccc(F)c(F)c3)cn12,0.15,-12.6
Cc1ccc(-c2nc(CSc3nc4ccccc4n4c(C(C)C)nnc34)c(C)o2)cc1,-8.56,-6.52
Cc1ccc(-c2ccc3nn(CC(=O)NCc4ccc(Cl)cc4)c(=O)n3n2)cc1C,-0.74,-5.52
O=c1n(Cc2cccc(Br)c2)nc2ccc(-c3ccccc3)nn12,4.53,-3.48

Compound,Inhibition (Staphylococcus aureus) [%],Inhibition (Escherichia coli) [%]
COc1ccc(NC(=O)Cn2nc3c(SCc4ccc(Cl)cc4)nccn3c2=O)cc1OC,6.14,-6.36
CC(C)c1nnc2c(SCC(=O)Nc3ccc(Cl)cc3C(F)(F)F)nc3ccccc3n12,2.01,-15.72
Cc1ccc(NC(=O)Cn2c(=O)c3nnc(C(C)C)n3c3ccccc32)cc1C,7.95,6.48
Cc1ccc(C)c(CSc2nnc3c(=O)n(-c4ccc(Br)cc4)ccn23)c1,3.9,-0.75
COc1cccc(-n2ccn3c(SCC(=O)Nc4ccc(C(C)C)cc4)nnc3c2=O)c1,0.38,-24.97
Cc1ccccc1CSc1nnc2c(=O)n(-c3ccc(F)c(F)c3)ccn12,12.28,-1.52
Cc1cc(C)c(NC(=O)Cn2nc3c4cc(-c5ccc(F)cc5)nn4ccn3c2=O)c(C)c1,12.62,1.69
O=C(CSc1nnc2c3cc(-c4ccccc4)nn3ccn12)NCc1ccc(Cl)cc1,6.91,-1.12
COc1cccc(Cn2nc3c(=O)n(-c4cccc(Cl)c4C)ccn3c2=O)c1,-6.87,-16.22
Cc1cc2nn(CC(=O)NCc3ccco3)c(=O)n2c(Nc2ccc(C)c(F)c2)n1,0.2,-8.01
Cc1ccc(NC(=O)Cn2nc3ccc(SC(C)C)nn3c2=O)cc1F,-3.37,-1.63
COc1cc(NC(=O)Cn2nc3c(Oc4ccccc4)nccn3c2=O)cc(OC)c1OC,13.24,1.16
COc1cccc(Sc2nc3ccccc3n3c(=O)n(CC(=O)Nc4cc(C)cc(C)c4)nc23)c1,0.14,3.24
CCC(C)NC(=O)Cn1c(=O)c2nnc(C)n2c2ccccc21 (configuration not stated),9.8,-2.5
CCOc1ccc(-n2ccn3c(SCC(=O)NCc4ccccc4Cl)nnc3c2=O)cc1,3.68,-5.16
N#CCSc1nnc2c(=O)n(-c3ccc(Br)cc3)ccn12,14.93,-0.38
C=Cc1ccc(CN(c2ccc(C(C)C)cc2)S(=O)(=O)c2cccn3c(C)nnc23)cc1,-12.1,1.96
COc1ccc(NC(=O)Cn2nc3c(N4CC(C)CC(C)C4)nccn3c2=O)c(OC)c1 (configuration not stated),18.35,1.24
CCCc1nnc2c(=O)n(CC(=O)Nc3cccc(Br)c3)c3ccccc3n12,8.23,-5.6
Cc1ccc(-c2ccc3nn(Cc4ccc(Cl)cc4)c(=O)n3n2)cc1C,-1.51,-5.81
CCc1nnc2c(S(=O)(=O)N(Cc3ccccc3C)c3ccc(Cl)cc3)cccn12,-22.93,-4.88
CCCCn1c(=O)c2sccc2n2c(=O)n(CC(=O)c3ccc(C)cc3C)nc12,-3.74,-4.86
Cc1nnc2c(SCC(=O)Nc3ccc(C#N)cc3)nc3ccccc3n12,-1.63,-2.61
COc1ccc(NC(=O)CSc2nnc3c(=O)n(-c4ccccc4)ccn23)cc1OC,9.52,-7.32

Compound,Inhibition (Staphylococcus aureus) [%],Inhibition (Escherichia coli) [%]
Cc1ccc(CNC(=O)Cn2nc3c(Oc4ccccc4C)nccn3c2=O)cc1,5.58,-1.39
O=C(CSc1nnc2c3cc(-c4ccc(F)cc4)nn3ccn12)NCCc1ccccc1,4.82,-7.39
CSc1ccc(-c2noc(Cn3nc4ccc(-c5ccccc5)nn4c3=O)n2)cc1,3.45,0.55
Cc1nnc2c(S(=O)(=O)N(Cc3ccccc3F)c3cc(F)cc(F)c3)cccn12,-8.28,2.33
O=c1c2sccc2n2c(=O)n(Cc3ccc(Br)cc3)nc2n1CCc1ccccc1,-9.4,-11.48
COc1cccc(-n2ccn3c(SCc4ccc(C)cc4)nnc3c2=O)c1,8.11,-4.39
COc1ccc(N2CCN(C(=O)Cn3nc4ccc(-c5ccccc5)nn4c3=O)CC2)cc1,15.35,1.42
O=C(Cn1nc2ccc(SCc3ccc(Cl)cc3)nn2c1=O)Nc1ccc2c(c1)OCO2,9.4,-2.43
CCc1ccccc1NC(=O)Cn1nc2c(SC3CCCCC3)nccn2c1=O,7.59,-2.96
Cc1cccc(NC(=O)c2ccc3nn(CC(=O)N4CCc5ccccc5C4)c(=O)n3c2)c1,-5.11,-8.84
Cc1cccc(C)c1NC(=O)CSc1nnc2ccc(C(=O)Nc3cccc(F)c3)cn12,12.1,2.91
COc1ccc(-c2cc3c4nnc(SCC(=O)NCc5ccc(Cl)cc5)n4ccn3n2)cc1,-1.89,-4.94
COc1ccc(NC(=O)c2ccc3nn(CC(=O)Nc4ccc(C(C)C)cc4)c(=O)n3c2)cc1,9.69,-3.43
CCc1ccccc1Sc1nccn2c(=O)n(CC(=O)N3CCN(c4ccc(F)cc4)CC3)nc12,2.23,-2.15
COc1cc(OC)c(NC(=O)Cn2nc3c(Oc4cccc(C)c4C)nccn3c2=O)cc1Cl,1.15,-3.57
CC(=O)c1ccc(NC(=O)Cn2nc3ccc(-c4ccc(C)cc4)nn3c2=O)cc1,10.69,-3.43
CCCCOc1ccc(-c2cc3c4nnc(SCC(=O)Nc5ccc(F)cc5)n4ccn3n2)cc1,2.53,-6.79
COc1cccc(CN(c2ccccc2)S(=O)(=O)c2ccc3nncn3c2)c1,6.2,-8.56
Cc1nnc2c(S(=O)(=O)N(Cc3cccc(Cl)c3)c3ccc(F)c(F)c3)cccn12,3.24,-3.66
Cc1ccc(NC(=O)Cn2nc3cc(C)nc(Nc4ccc(F)c(C)c4)n3c2=O)cc1,11.03,0.27
COc1ccccc1NC(=O)Cn1nc2c(SC3CCCCC3)nccn2c1=O,-13.71,-14.54
Cc1cccc(Cn2nc3c(=O)n(-c4cccc(Cl)c4C)ccn3c2=O)c1,-1.78,-16.69
Cc1ccc(-n2ccn3c(=O)n(Cc4c(F)cccc4Cl)nc3c2=O)cc1C,10.39,-0.86
